# According to PubChem BioAssay (NCI):
# Compounds without any hit were thinned out: in the full panel of roughly 83,000, 20% have a hit.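 Plates (96-well) were seeded with cells, treated with compound at one concentration, and incubated for 48 hours before percent growth was determined.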 The source made the active and inactive calls. How the source made its calls: active means growth percent below 10; inactive means the rest.
# System: MDA-MB-231 breast
# Experiment: NCI-60 one-dose screen, 48 h (100 = growth as untreated, 0 = no growth, -100 = all killed)
# Settings: 10 µM unless noted
row,SMILES,growth
1,CC1=C(C)C(=O)C(Nc2ccc(C)cc2)=C(Br)C1=O,70.1% (inactive)
2,Cc1ccc(N2CCN(C3=C(Cl)C(=O)c4ncccc4C3=O)CC2)cc1,24.5% (inactive)
3,COc1ccc2[nH]cc(-c3nc(N)nnc3-c3cn(C)c4ccc(Br)cc34)c2c1,48.1% (inactive)
4,O=C(/C=C/c1ccccc1Cl)Nc1ncc(Cc2cc(Cl)ccc2Cl)s1,49.4% (inactive)
5,CN(C)S(=O)(=O)c1ccc(-c2nc(C(Cl)Cl)nc3cc(-c4ccc(F)cc4)nn23)cc1,1.26% (active)
6,Fc1ccc(-c2cn3c(-c4c[nH]c5ccc(Br)cc45)csc3n2)cc1,15.5% (inactive)
7,C#Cc1nc(/C=C/CCCCCCC(=O)NO)cs1,-31% (active)
8,C#C[C@]1(O)CC[C@H]2[C@@H]3CC=C4c5sc(Nc6ncccc6C)nc5CC[C@]4(C)[C@H]3CC[C@@]21C,12.8% (inactive)
9,CC(C)=CCC[C@](C)(O)[C@H]1CC[C@]2(C)[C@@H]1CC[C@@H]1[C@@]3(C)CC[C@H](N)C(C)(C)[C@@H]3CC[C@]12C,85.4% (inactive)
10,Cc1cc2nc3c4cc(C#N)ccc4n(CCN(C)C)c3nc2cc1C,8.68% (active)
11,N#Cc1c(-c2cccs2)cc(-c2cnccn2)nc1SCC(=O)N/N=C/c1ccncc1,102% (inactive)
12,CCOC(=O)c1cccc(NC2=C(Cl)C(=O)C(C)=C(C)C2=O)c1,28% (inactive)
13,c1ccc(-c2cn3c(-c4c[nH]c5ccccc45)csc3n2)cc1,61.7% (inactive)
14,Cc1cc(Br)ccc1-n1cc(C#N)c(N)c1C(=O)c1ccc(Br)cc1,93.6% (inactive)
15,Cn1cc(-c2cc3ncnc(Nc4ccc(NC(=O)Nc5cc(C(C)(C)C)on5)cc4)c3s2)cn1,28% (inactive)
16,Nc1cc(C(=O)N/N=C\c2ccc(OC(F)F)c(OC3CCCC3)c2)nn1CC(O)c1ccccc1 (stereo not given),97.5% (inactive)
17,COc1ccc(C2CC(c3cccc(OCCCCOc4cccc(C5=NOC(c6ccc(OC)cc6)C5)c4)c3)=NO2)cc1 (stereo not given),99.9% (inactive)
18,O=C(COc1ccc(/C=C2\C(=O)Nc3ccc(Cl)cc32)cc1)Nc1ccc(Cl)cc1,76.6% (inactive)

row,SMILES,growth
1,Cn1cc(-c2nnc(N)nc2-c2c[nH]c3ccc(F)cc23)c2cc(Br)ccc21,47.3% (inactive)
2,C[C@H](Nc1ncnc2ccc(-c3cnc(Cl)c(NS(C)(=O)=O)c3)cc12)c1ccccc1,-17.1% (active)
3,O=C(CSc1nc2ccccc2c(=O)n1CCc1ccccc1)Nc1ccc(S(=O)(=O)Nc2ccc(Cl)nn2)cc1,94.7% (inactive)
4,NS(=O)(=O)c1ccc(Nc2nc(N/N=C/C=C/c3ccccc3)nc(Nc3ccccc3)n2)cc1,47.9% (inactive)
5,O=C1[C@H]2Cc3c([nH]c4ccccc34)[C@H](c3ccc(Br)cc3)N2C(=O)CN1C1CCN(CC2CCCCC2)CC1,76.5% (inactive)
6,CCc1cc2c(cc1Cl)nc1c(=O)[nH]c(=O)nc-1n2CCOCC(C)(C)C,67.2% (inactive)
7,COc1ccc(-c2nc(C#N)c(N3CCC(S(=O)(=O)N4CCOCC4)CC3)o2)cc1,95.1% (inactive)
8,COC(=O)c1ccc(NC2=C(Cl)C(=O)c3nc(C)ccc3C2=O)cc1,91.9% (inactive)
9,Cc1ccccc1N1CCN(C2=C(Cl)C(=O)c3ncccc3C2=O)CC1,88.3% (inactive)
10,CC[C@]12C=CCN3CC[C@@]4(c5ccc(OC)cc5N(C)[C@H]4[C@@](O)(C(=O)OC)[C@@H]1OC(=O)CCN1CCc4ccccc4C1)[C@@H]32,84.9% (inactive)
11,Cc1nc(N)sc1-c1csc(Nc2ccc(C(F)(F)F)cc2)n1,20.1% (inactive)
12,Cn1cc(-c2nnc(N)nc2-c2c[nH]c3ccc(Br)cc23)c2cc(Br)ccc21,98.7% (inactive)
13,C#C[C@]1(O)CC[C@H]2[C@@H]3CC=C4c5sc(N(C)c6ccccc6)nc5CC[C@]4(C)[C@H]3CC[C@@]21C,98.6% (inactive)
14,NS(=O)(=O)c1ccc(Nc2nc(Nc3ccccc3)nc(N3N=C(c4ccc(Cl)cc4)CC3c3ccc(Cl)cc3)n2)cc1 (stereo not given),54.3% (inactive)
15,O=C(CCCCCCN1CC(=O)N2[C@@H](c3ccc(Cl)s3)c3[nH]c4ccccc4c3C[C@H]2C1=O)NO,43.8% (inactive)
16,CCCCc1nc2c(N)nc3ccccc3c2n1Cc1cccc(CN)c1,57.3% (inactive)
17,N#C/C(=C\c1ccc(-c2ccc(Cl)c(Cl)c2)o1)C(=O)Nc1ncc(Cc2ccc(Cl)cc2)s1,50% (inactive)
